Assay results published in PubChem BioAssay.
Calls of active or inactive are those of the source. Unless noted, how the calls were made is not given here.

Columns and labels:
[1] = tested on: Wnt5a (protein binding on small-molecule microarray); assay: small molecules binding Wnt5a protein – biophysical, small-molecule microarray, 635/667 nm fluorescence, primary screen (AID 1142); settings: 635 nm fluorescence, higher = more signal;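 further: fluorescence read at 667 nm with signal to noise per printed feature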
[2] = ATP-based viability of Huh7 replicon cells – cell-based, CellTiter-Glo luminescence, basal, 48 h, cytotoxicity control for HCV replication inhibitor project, primary screen (AID 1143); settings: higher = more signal, called active from +8 up or from −8 down;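 further: Huh7 hepatoma cells carrying a hepatitis C replication reporter with no stimulus; test concentration not given here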
[3] = Pseudomonas biofilm growth suppression – PAO1 strain, BacTiter-Glo luminescence, LB-PBS, primary screen (AID 1144); settings: P. aeruginosa PAO1 biofilm, 12 h, higher = more signal
[4] = basal CRE-LacZ reporter activity in PC12 – cell-based, unstimulated, primary screen (AID 1145); settings: no forskolin, luminescence, 4.5 h, higher = more signal, called active from +8 up or from −8 down
[5] = forskolin-driven CRE-LacZ activity in PC12 – cell-based, CRE-LacZ reporter, forskolin-stimulated, primary screen (AID 1146); settings: luminescence, 4.5 h, higher = more signal, called active from +8 up or from −8 down;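 further: PC12 cells with 6xCRE LacZ reporter stimulated by forskolin 10 µM; beta-galactosidase reporter signal reflecting CREB driven transcription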
[6] = target: Streptavidin (Streptomyces avidinii) (UniProt P22629); assay: compounds binding control protein streptavidin – biophysical, small-molecule microarray, 635/667 nm fluorescence, artefact control for SMM compound annotation, primary screen (AID 1147); settings: higher = more signal;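 further: signal reflects streptavidin binding to arrayed compounds as a control protein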
[7] = probe aInhba binding on compound microarray – biochemical, small-molecule microarray, 635/667 nm fluorescence, primary screen (AID 1148); settings: higher = more signal;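 further: score merges 667nm spot fluorescence with signal-to-noise for antibody binding to printed compounds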
[8] = target: Torsin-1A (Homo sapiens) (UniProt O14656); assay: TOR1A wild-type binding on microarray – cell lysate, small-molecule microarray, lysate, 635/667 nm, primary screen (AID 1149); settings: COS7 hTOR1A-WT lysate, 635 nm fluorescence, higher = more signal
[9] = target: Torsin-1A (Homo sapiens) (UniProt O14656); assay: torsin A mutant lysate binding on microarrays – cell lysate, small-molecule microarray, COS7 lysate, 635/667 nm fluorescence, primary screen (AID 1150); settings: COS7 hTOR1A mutant lysate, 635 nm fluorescence, higher = more signal;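 further: score pools 667 nm emission and signal to noise measuring lysate protein binding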
[10] = tested on: Sonic hedgehog protein (Shh); assay: Sonic hedgehog microarray binding compounds – biochemical, small-molecule microarray, 635/667 nm fluorescence, primary screen (AID 1151); settings: 635 nm fluorescence, higher = more signal;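 further: Shh protein binding to compounds spotted on small-molecule microarray slides; score combines spot fluorescence intensity with signal-to-noise across triplicate slides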
[11] = optical density shifts of acrAB sulA E. coli – strain DRC41, OD650, 48 h, E. coli filamentation inducer project, primary screen (AID 1152); settings: higher = more signal, called active from +8 up or from −8 down;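 further: E. coli MC1000 strain DRC41 lacking acrAB efflux pump and sulA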
[12] = probe aLefty1 binding on compound microarray – biochemical, small-molecule microarray, 635/667 nm fluorescence, primary screen (AID 1153); settings: higher = more signal;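 further: score merges spot fluorescence with signal-to-noise ratio from the scanned slide images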
[13] = plasmodial surface anion channel blockers, osmotic lysis – cell-based, P. falciparum Indochina, OD700, 1 h, primary screen (AID 1154); settings: P. falciparum Indochina infected RBC osmotic lysis, higher = more signal, called active from +8 up or from −8 down
[14] = plasmodial surface anion channel blockers, osmotic lysis – cell-based, P. falciparum Indochina, OD700, 2 h, primary screen (AID 1155);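 further: lysis reports solute entry through the parasite surface anion channel PSAC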; settings: P. falciparum Indochina infected erythrocytes, higher = more signal, called active from +8 up or from −8 down
[15] = changes in parasitized red cell lysis, either direction – P. falciparum Indochina, OD700, 3 h, PSAC antagonist project, primary screen (AID 1156); settings: P. falciparum-infected erythrocytes, osmotic lysis, higher = more signal, called active from +8 up or from −8 down
[16] = plasmodial surface anion channel blockers, osmotic lysis – cell-based, P. falciparum Indochina, OD700, 18 h, primary screen (AID 1157); settings: P. falciparum Indochina infected erythrocytes, osmotic lysis OD700, 18 h; higher = more signal, called active from +8 up or from −8 down
[17] = S6 kinase pathway phospho-S6 level changes – cell-based, A549, cytoblot, luminescence, serum-stimulated, primary screen (AID 1158); settings: 5 h, higher = more signal;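 further: serum-stimulated A549 lung adenocarcinoma cells; signal is phosphorylated S6 detected by cytoblot immunostaining with HRP secondary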
[18] = target: NADPH oxidase 2 (Homo sapiens) (UniProt P04839); assay: compounds shifting NOX2 Amplex Red fluorescence – cell-based, HEK293-NOX2, PMA-stimulated, NOX inhibitor project, primary screen (AID 1159); settings: 45 min, higher = more signal, called active from +8 up or from −8 down; further: test concentration not given here
[19] = target: NADPH oxidase 4 (Homo sapiens) (UniProt Q9NPH5); assay: compounds shifting NOX4 Amplex Red fluorescence – cell-based, HEK293-NOX4, tetracycline-induced, NOX inhibitor project, primary screen (AID 1160); settings: HEK293-NOX4, Amplex Red H2O2 fluorescence, 45 min; higher = more signal, called active from +8 up or from −8 down
[20] = target: NADPH oxidase 5 (Homo sapiens) (UniProt Q96PH1); assay: compounds shifting NOX5 Amplex Red fluorescence – cell-based, HEK293-NOX5, NOX inhibitor project, primary screen (AID 1161); settings: HEK293-NOX5, ionomycin, 45 min, higher = more signal
Chain of NADPH oxidase 5 (Homo sapiens) (Q96PH1 whole entry, looked up): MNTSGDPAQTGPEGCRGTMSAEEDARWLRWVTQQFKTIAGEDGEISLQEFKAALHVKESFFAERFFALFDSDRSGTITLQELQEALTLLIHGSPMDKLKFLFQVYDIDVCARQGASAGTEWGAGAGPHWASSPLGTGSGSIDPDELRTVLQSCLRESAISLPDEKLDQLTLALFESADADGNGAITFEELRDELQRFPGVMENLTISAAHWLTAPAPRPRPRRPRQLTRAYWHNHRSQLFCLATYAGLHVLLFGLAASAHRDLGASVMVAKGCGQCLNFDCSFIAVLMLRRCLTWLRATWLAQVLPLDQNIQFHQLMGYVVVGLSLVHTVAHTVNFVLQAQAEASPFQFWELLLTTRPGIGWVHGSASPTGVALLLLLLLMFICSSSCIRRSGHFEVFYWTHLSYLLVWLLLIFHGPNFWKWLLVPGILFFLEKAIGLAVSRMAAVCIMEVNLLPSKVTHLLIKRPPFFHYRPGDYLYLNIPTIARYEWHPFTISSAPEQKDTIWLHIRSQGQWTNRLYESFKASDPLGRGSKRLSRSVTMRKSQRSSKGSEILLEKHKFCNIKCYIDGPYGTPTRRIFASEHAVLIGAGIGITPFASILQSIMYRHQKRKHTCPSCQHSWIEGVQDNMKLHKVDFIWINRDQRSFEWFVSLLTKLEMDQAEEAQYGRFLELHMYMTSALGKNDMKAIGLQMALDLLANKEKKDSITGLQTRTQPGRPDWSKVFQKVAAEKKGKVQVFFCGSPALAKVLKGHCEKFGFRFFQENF

Chain of NADPH oxidase 4 (Homo sapiens) (Q9NPH5 whole entry, looked up): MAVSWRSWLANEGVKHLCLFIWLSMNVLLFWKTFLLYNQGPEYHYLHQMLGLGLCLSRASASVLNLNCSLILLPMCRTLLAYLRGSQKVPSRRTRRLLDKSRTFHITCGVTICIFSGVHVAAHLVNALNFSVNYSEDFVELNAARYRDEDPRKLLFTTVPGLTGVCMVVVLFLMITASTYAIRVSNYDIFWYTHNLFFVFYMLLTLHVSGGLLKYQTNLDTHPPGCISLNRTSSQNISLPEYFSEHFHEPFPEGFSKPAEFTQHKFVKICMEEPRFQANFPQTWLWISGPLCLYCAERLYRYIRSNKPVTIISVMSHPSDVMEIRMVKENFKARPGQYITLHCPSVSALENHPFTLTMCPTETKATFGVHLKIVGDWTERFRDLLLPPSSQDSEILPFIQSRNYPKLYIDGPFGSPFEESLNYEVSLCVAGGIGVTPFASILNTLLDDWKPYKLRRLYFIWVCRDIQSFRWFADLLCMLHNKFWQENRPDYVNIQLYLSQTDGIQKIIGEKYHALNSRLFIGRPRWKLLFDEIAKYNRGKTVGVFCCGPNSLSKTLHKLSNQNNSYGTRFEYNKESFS
Chain of Torsin-1A (Homo sapiens) (O14656 whole entry, looked up): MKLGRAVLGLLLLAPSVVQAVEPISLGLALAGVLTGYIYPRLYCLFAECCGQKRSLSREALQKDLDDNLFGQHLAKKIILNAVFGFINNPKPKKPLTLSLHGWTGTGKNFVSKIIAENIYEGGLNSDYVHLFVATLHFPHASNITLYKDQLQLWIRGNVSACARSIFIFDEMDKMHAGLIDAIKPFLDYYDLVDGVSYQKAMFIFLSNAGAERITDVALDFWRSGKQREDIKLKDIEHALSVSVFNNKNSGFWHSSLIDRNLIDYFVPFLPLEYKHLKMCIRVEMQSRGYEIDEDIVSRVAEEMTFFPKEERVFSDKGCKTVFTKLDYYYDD
Chain of NADPH oxidase 2 (Homo sapiens) (P04839 whole entry, looked up): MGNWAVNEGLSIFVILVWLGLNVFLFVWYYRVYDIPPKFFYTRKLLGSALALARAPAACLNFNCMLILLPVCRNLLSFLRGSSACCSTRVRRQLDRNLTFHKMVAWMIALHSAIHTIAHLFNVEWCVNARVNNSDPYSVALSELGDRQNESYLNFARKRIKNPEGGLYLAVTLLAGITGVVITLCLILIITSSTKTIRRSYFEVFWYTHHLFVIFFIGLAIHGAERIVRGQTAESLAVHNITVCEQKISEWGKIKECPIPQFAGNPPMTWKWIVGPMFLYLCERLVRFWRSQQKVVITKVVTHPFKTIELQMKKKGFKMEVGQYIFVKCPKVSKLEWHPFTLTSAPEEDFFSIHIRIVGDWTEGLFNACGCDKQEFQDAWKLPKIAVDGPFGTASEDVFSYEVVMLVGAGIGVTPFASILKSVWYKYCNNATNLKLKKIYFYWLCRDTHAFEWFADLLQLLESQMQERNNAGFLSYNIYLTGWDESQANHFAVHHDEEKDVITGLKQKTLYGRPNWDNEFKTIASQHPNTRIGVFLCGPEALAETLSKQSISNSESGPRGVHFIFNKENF
Chain of Streptavidin (Streptomyces avidinii) (P22629 whole entry, looked up): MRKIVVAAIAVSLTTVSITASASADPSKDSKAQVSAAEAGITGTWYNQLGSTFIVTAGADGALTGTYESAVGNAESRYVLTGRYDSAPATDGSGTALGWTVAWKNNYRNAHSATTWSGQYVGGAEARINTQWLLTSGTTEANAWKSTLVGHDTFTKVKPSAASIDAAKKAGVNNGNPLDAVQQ

SMILES	composite z-score [1]	z-score [2]	z-score [3]	z-score [4]	z-score [5]	composite z-score [6]	composite z-score [7]	composite z-score [8]	composite z-score [9]	composite z-score [10]	z-score [11]	composite z-score [12]	z-score [13]	z-score [14]	z-score [15]	z-score [16]	z-score [17]	z-score [18]	z-score [19]	z-score [20]
CO[C@@H]1C=CCC(=O)N2CCC[C@H]2C(=O)OC[C@@H](C)C(=O)OC[C@H]1C	0.172	-0.0949 (inactive)	-1.23 (inactive)	-0.0234 (inactive)	0.2 (inactive)	-0.482	-0.0762	-0.0067	0.652	1.68	1.12 (inactive)	0.154	0.0026 (inactive)	0.155 (inactive)	0.335 (inactive)	0.181 (inactive)	0.467	-0.805 (inactive)	0.766 (inactive)	0.147
COc1cccc([C@H]2Oc3ccc(OC)cc3C(=NOC[C@@H](C)[C@H](OCc3ccccc3)C(C)C)[C@@H]2O)c1	0.276	-0.324 (inactive)	0.508 (inactive)	0.666 (inactive)	0.649 (inactive)	-0.234	-0.106	0.577	0.83	0.115	-1.25 (inactive)	-0.0428	2.57 (inactive)	0.947 (inactive)	0.0083 (inactive)	0.612 (inactive)	-0.891	-0.364 (inactive)	-2.1 (inactive)	-1.97
CC(CCN1CCCc2nc(C)c(C)cc21)=NO[C@@H](C)c1cc(-c2c(C)cc(C)cc2C)no1	0.0353	-0.636 (inactive)	-0.501 (inactive)	-0.0591 (inactive)	-0.559 (inactive)	0.327	0.111	0.464	-0.184	0.54	1.22 (inactive)	0.0402	3.44 (inactive)	0.762 (inactive)	1.35 (inactive)	0.465 (inactive)	0.124	-1 (inactive)	-0.469 (inactive)	0.221
CO[C@@H]1COC(=O)[C@H](CCSC)NC(=O)CC=C[C@@H](C)COC(=O)CCC[C@H]1C	-0.277	-2.75 (inactive)	-0.88 (inactive)	0.341 (inactive)	0.85 (inactive)	-1.47	-0.255	4.03	4.08	2.27	0.337 (inactive)	0.729	19.7 (active)	3.14 (inactive)	2.07 (inactive)	1.18 (inactive)	0.016	-1.12 (inactive)	0.369 (inactive)	-0.918
CCOC(=O)CCN1C(=O)[C@H]2[C@H]3[C@H](O)[C@H](O)CC(=NOCc4ccccc4)[C@H]3CC[C@H]2C1=O	0.14	0.223 (inactive)	1.14 (inactive)	-0.295 (inactive)	-0.21 (inactive)	0.758	0.0805	-0.296	-0.522	-0.212	1.02 (inactive)	0.914	3.06 (inactive)	0.939 (inactive)	-0.35 (inactive)	0.451 (inactive)	-0.578	-0.43 (inactive)	0.622 (inactive)	0.279
O=C1OCCC=C1C(O)CCc1ccccc1 (stereo not given)	0.0626	0.104 (inactive)	1.15 (inactive)	0.196 (inactive)	0.571 (inactive)	0.992	-0.0562	-0.0693	0.0478	0.316	-0.27 (inactive)	-0.057	0.512 (inactive)	-0.57 (inactive)	-0.177 (inactive)	-0.193 (inactive)	-0.136	-0.428 (inactive)	0.0181 (inactive)	0.111
COc1ccc(O[C@H]2C=C[C@@H](c3ccccc3)O[C@@H]2CON=C2[C@H]3CCn4c(=O)n(-c5ccccc5)c(=O)n4[C@H]3[C@H](O)[C@@H]3O[C@H]23)cc1	0.185	-1.53 (inactive)	1.92 (inactive)	0.834 (inactive)	-0.016 (inactive)	0.836	-0.2	0.0461	0.066	0.536	-0.402 (inactive)	-0.012	8.37 (active)	1.25 (inactive)	0.671 (inactive)	0.858 (inactive)	-0.511	-1.37 (inactive)	-0.132 (inactive)	-0.17
COC(=O)[C@H](C)NC(=O)CCC1CC(OC(=O)NCCc2ccc(F)cc2)CC2(CCCC(COC(=O)NCCC(C)C)O2)O1 (stereo not given in full)	0.255	-0.872 (inactive)	-1.41 (inactive)	0.109 (inactive)	0.283 (inactive)	0.0943	0.0047	-0.184	-0.0067	1.22	-0.484 (inactive)	0.0844	21.1 (active)	4.7 (inactive)	0.0444 (inactive)	0.266 (inactive)	1.14	0.341 (inactive)	0.302 (inactive)	-0.385
CC(C)=CCCC(C)=CCON=C1C[C@@H](O)[C@@H](O)[C@@H]2[C@@H]3C(=O)N(C4CCCCC4)C(=O)[C@@H]3CC[C@@H]12	0.24	-0.592 (inactive)	0.233 (inactive)	0.517 (inactive)	0.13 (inactive)	-0.0037	-0.0719	0.184	0.288	1.08	-0.734 (inactive)	-0.147	2.18 (inactive)	0.677 (inactive)	-0.25 (inactive)	0.525 (inactive)	-0.367	0.606 (inactive)	0.435 (inactive)	-0.18
CC(C)=CCCC(C)=CCON=C1C[C@@H](O)[C@@H](O)[C@@H]2[C@@H]3C(=O)N(C(C)(C)C)C(=O)[C@@H]3CC[C@@H]12	-0.0529	-0.813 (inactive)	-0.408 (inactive)	1.6 (inactive)	0.585 (inactive)	-0.125	-0.293	0.244	0.764	0.711	-1.31 (inactive)	0.167	1.43 (inactive)	0.761 (inactive)	0.916 (inactive)	0.821 (inactive)	-0.227	-1.14 (inactive)	-1.2 (inactive)	-0.411
CC1O[C@H]2C3=C(C(=O)[C@@H]4O[C@@H]4[C@H]3O)[C@@H]1C1[C@@H](C)OC=C3[C@H](O)C4O[C@@H]4C(=NOCc4ccccc4)[C@]312 (stereo not given in full)	0.161	-3.64 (inactive)	0.933 (inactive)	2.18 (inactive)	6.5 (inactive)	-0.438	-0.0963	1.66	-0.073	0.242	-0.259 (inactive)	-0.184	1.3 (inactive)	0.184 (inactive)	0.0322 (inactive)	0.0995 (inactive)	-0.871	0.32 (inactive)	0.584 (inactive)	0.445
CCCCc1nc2c(c3c1C[C@H](C)OC3)CN(CCOc1ccccc1)CC2	0.0426	-1.65 (inactive)	-2.34 (inactive)	7.15 (inactive)	-1.03 (inactive)	0.501	-0.1	0.599	-0.0271	1.32	0.19 (inactive)	-0.0186	1.3 (inactive)	-0.611 (inactive)	0.128 (inactive)	-0.421 (inactive)	1.86	-0.201 (inactive)	0.25 (inactive)	0.747
C[n+]1ccc(-c2ccc(CO)cc2)cc1	-0.0113	0.0559 (inactive)	0.466 (inactive)	0.919 (inactive)	0.723 (inactive)	2.72	-0.0209	0.565	1.67	2.14	0.209 (inactive)	-0.0303	-0.8 (inactive)	-0.376 (inactive)	-1.05 (inactive)	-0.0148 (inactive)	-0.6	-0.225 (inactive)	-0.0911 (inactive)	-3.04
CO[C@H]1COC(=O)CC=C[C@H](C)[C@@H](OC)COC(=O)[C@@H](C)COC(=O)CC=C[C@@H]1C	-0.545	-1.66 (inactive)	0.0344 (inactive)	-0.292 (inactive)	-1.02 (inactive)	-0.411	-0.331	2.79	2.2	2.12	-0.513 (inactive)	-0.193	-0.435 (inactive)	0.106 (inactive)	0.033 (inactive)	-0.213 (inactive)	-0.0875	-1.46 (inactive)	0.28 (inactive)	0.18
COC(=O)[C@@H]1CC[C@@H](C)[C@H](c2ccc(Br)cc2)N1	-0.0771	-1.09 (inactive)	0.328 (inactive)	-0.258 (inactive)	-1.02 (inactive)	-0.165	-0.249	0.303	0.145	-0.139	-0.394 (inactive)	0.0962	0.121 (inactive)	-0.0391 (inactive)	-0.242 (inactive)	-0.191 (inactive)	0.333	-3.29 (inactive)	-0.185 (inactive)	-0.781
CCOC(=O)C1=NO[C@@]2(C=C(Br)C3(OCCCO3)[C@H]3O[C@H]32)C1	0.4	0.164 (inactive)	0.208 (inactive)	-0.258 (inactive)	0.572 (inactive)	1.45	-0.0313	0.712	0.332	0.959	0.721 (inactive)	0.026	0.123 (inactive)	0.105 (inactive)	0.157 (inactive)	-0.218 (inactive)	-0.235	0.925 (inactive)	-0.373 (inactive)	0.43
O=C1CCCC=C1C(CCc1ccccc1)OC(=O)c1ccc(Br)cc1 (stereo not given)	-0.223	-3.61 (inactive)	0.96 (inactive)	0.111 (inactive)	0.171 (inactive)	0.0598	-0.218	-0.249	0.0696	-0.115	-0.303 (inactive)	0.16	10.6 (active)	0.748 (inactive)	-0.295 (inactive)	-0.364 (inactive)	0.307	1.36 (inactive)	0.397 (inactive)	-1.5
